Results filed as inconclusive are left out. Active and inactive are the calls of the source. The calls were made as follows: active = hit-call score of the fitted dose curve at least 0.9, where 1 is the maximum; inconclusive = response in the unintended direction; inactive = score below 0.9.
Target: Retinoic acid receptor RXR-alpha (Homo sapiens) (UniProt P19793)
Assay: ATG_RXRa_TRANS: Attagene TRANS-FACTORIAL HepG2 Assay for human Retinoid X Receptor alpha (RXRa) (AID 2283012)
In short: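 Read-out: fluorescent reporter-transcript fragments quantified by capillary electrophoresis after RT-PCR. Transiently transfected HepG2 cells carrying GAL4-UAS reporters and NR-GAL4 chimeras were exposed to chemical for 24 h; activity scored as increase over DMSO.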

Chain of Retinoic acid receptor RXR-alpha (Homo sapiens) (P19793 whole entry, looked up): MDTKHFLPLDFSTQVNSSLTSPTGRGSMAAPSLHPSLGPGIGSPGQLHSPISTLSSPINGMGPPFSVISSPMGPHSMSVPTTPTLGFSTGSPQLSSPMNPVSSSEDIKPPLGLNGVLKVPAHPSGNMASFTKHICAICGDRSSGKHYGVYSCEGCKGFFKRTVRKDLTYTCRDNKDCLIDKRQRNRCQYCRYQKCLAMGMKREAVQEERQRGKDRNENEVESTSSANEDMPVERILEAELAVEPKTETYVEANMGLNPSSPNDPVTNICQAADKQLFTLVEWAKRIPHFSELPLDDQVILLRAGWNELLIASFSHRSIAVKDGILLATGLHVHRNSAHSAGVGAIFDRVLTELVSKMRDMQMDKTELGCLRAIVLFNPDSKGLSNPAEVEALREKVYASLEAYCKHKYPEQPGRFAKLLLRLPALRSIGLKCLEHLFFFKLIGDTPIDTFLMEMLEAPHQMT

SMILES | outcome
CCN1CCCC1=O | inactive
COc1ccc(-c2coc3cc(O)cc(O)c3c2=O)cc1 | inactive
CCCCC/C=C\C/C=C\CCCCCCCC(=O)O | inactive
CC(C)(C)NC(=O)[C@H]1CC[C@H]2[C@@H]3CC[C@H]4NC(=O)C=C[C@]4(C)[C@H]3CC[C@]12C | inactive
C[N+](C)(C)CCCNS(=O)(=O)C(F)(F)C(F)(F)C(F)(F)C(F)(F)C(F)(F)C(F)(F)C(F)(F)C(F)(F)F | inactive
CCCCC1C(=O)N(c2ccccc2)N(c2ccccc2)C1=O | inactive
CC1(C)[C@@H]2CC[C@@]1(C)C(=O)C2 | inactive

Target: human Retinoid X Receptor beta (RXRb), RXRB (gene 6257) (UniProt P28702)
Assay: ATG_RXRb_TRANS: Attagene TRANS-FACTORIAL HepG2 Assay for human Retinoid X Receptor beta (RXRb) (AID 2283013)
In short: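 Read-out: reporter mRNA induction via RT-PCR plus capillary electrophoresis fluorescence, analysed as signal increase relative to DMSO. Cells were human HepG2, transiently transfected with GAL4-UAS reporter constructs and chimeric receptor-Gal4 fusions, dosed for 24 h.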

Chain of human Retinoid X Receptor beta (RXRb), RXRB (gene 6257) (P28702 whole entry, looked up): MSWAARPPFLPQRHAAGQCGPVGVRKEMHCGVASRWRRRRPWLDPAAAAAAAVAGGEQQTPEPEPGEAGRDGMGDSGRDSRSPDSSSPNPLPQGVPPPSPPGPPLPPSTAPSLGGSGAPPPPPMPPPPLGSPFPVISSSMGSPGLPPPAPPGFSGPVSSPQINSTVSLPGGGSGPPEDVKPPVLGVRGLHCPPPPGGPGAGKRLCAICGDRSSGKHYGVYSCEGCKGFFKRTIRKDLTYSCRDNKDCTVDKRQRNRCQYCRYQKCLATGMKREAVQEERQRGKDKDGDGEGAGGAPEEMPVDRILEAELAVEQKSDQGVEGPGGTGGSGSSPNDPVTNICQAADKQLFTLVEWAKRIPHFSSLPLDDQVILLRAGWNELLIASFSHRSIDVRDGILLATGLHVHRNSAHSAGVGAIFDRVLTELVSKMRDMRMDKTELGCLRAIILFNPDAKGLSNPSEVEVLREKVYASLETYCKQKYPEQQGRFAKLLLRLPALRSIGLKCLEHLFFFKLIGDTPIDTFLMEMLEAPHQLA

SMILES | outcome | AC50
O=C(O)C1CCC(C(=O)O)CC1 (stereo not given) | inactive | –
C=CC(C)(CCC=C(C)C)OC(=O)C=Cc1ccccc1 (stereo not given) | inactive | –
C1CCSC1 | inactive | –
C=CC(=O)NC(C)(C)C | inactive | –
CC(C)CCCCCOC(=O)CS | inactive | –
Oc1ccccc1Cc1ccccc1O | inactive | –
CC(C)COC(=O)CC(C(=O)OCC(C)C)S(=O)(=O)O (stereo not given) | inactive | –
CCc1cccc(CC)c1 | inactive | –
CCC(C)N (stereo not given) | inactive | –
CC1=CCC(C(C)C)C=C1 (stereo not given) | inactive | –
CCCCCCO | inactive | –
O=C(Oc1ccccc1)c1ccccc1O | inactive | –
CCCCCCCOC(=O)c1ccc(O)cc1 | – | 11.1 µM (active)
c1ccc2sc(SSN3CCOCC3)nc2c1 | inactive | –
CCOB(OCC)OCC | inactive | –
CC1CCC(=O)C1=O (stereo not given) | – | 59.8 µM (active)
CCCCCCCCCCCCCCCCCCOS(=O)(=O)O | – | 34.3 µM (active)
O=C1CCCCCCCCCCCN1 | – | 33.8 µM (active)

Target: human Thyroid Receptor alpha (THRa1), THRA (gene 7067) (UniProt P10827)
Assay: ATG_THRa1_TRANS: Attagene TRANS-FACTORIAL HepG2 Assay for human Thyroid Receptor alpha (THRa1) (AID 2283014)
In short: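 Reporter transcript induction, read by capillary electrophoresis of 6-FAM-labelled RT-PCR products, reflects activity of a transfected THRa1-Gal4 fusion in HepG2 liver cells. Cells were dosed for 24 h; activity was fitted in the positive direction against DMSO.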

Chain of human Thyroid Receptor alpha (THRa1), THRA (gene 7067) (P10827 whole entry, looked up): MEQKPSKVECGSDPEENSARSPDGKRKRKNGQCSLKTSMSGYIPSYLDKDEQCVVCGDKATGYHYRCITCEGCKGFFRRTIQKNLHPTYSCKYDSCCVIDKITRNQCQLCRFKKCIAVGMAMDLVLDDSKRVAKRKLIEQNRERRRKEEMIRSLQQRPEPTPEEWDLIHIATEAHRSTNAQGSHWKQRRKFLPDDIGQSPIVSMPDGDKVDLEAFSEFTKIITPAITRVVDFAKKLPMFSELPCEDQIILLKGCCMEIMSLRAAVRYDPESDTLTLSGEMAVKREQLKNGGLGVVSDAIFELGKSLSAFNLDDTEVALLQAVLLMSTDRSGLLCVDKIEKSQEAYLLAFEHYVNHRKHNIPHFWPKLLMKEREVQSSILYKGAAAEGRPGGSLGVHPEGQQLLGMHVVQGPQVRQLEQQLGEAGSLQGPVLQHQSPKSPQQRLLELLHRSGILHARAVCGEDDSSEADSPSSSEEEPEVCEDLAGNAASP

SMILES | outcome
CCN1CCCC1=O | inactive
COc1ccc(-c2coc3cc(O)cc(O)c3c2=O)cc1 | inactive
C=CC(C)(CCC=C(C)C)OC(=O)C=Cc1ccccc1 (stereo not given) | inactive
C1CCSC1 | inactive
CCCCCOC(=O)CCCCC | inactive
Nc1ccc(C(=O)OCCCOC(=O)c2ccc(N)cc2)cc1 | inactive
Oc1ccccc1Cc1ccccc1O | inactive
O=C(Oc1ccccc1)c1ccccc1O | inactive
c1ccc2sc(SSN3CCOCC3)nc2c1 | inactive
CCOB(OCC)OCC | inactive
CC1(C)[C@@H]2CC[C@@]1(C)C(=O)C2 | inactive
CCCCCCCCCCCCCCCCCCOS(=O)(=O)O | inactive
CO[Si](C)(C)OC | inactive
Oc1ccc(-c2ccccc2)c(Cl)c1 | inactive
CN(C)Cc1cc(CN(C)C)c(O)c(CN(C)C)c1 | inactive

— PubChem BioAssay (EPA / NIEHS)
